Results reported in PubChem BioAssay (EPA / NIEHS).
Inconclusive results are not listed. Active and inactive are the calls of the source. How the source made its calls: active means hit-call score of the fitted dose curve at least 0.9, where 1 is the maximum; inconclusive means response in the unintended direction; inactive means score below 0.9.

These compounds were tested against human Dopamine Transporter (DAT), SLC6A3 (gene 6531) (UniProt Q01959) (assay: NVS_TR_hDAT: NovaScreen (NVS) Transporter Assay for human Dopamine Transporter (DAT) (AID 2283374)).
Chain of human Dopamine Transporter (DAT), SLC6A3 (gene 6531) (Q01959 whole entry, looked up): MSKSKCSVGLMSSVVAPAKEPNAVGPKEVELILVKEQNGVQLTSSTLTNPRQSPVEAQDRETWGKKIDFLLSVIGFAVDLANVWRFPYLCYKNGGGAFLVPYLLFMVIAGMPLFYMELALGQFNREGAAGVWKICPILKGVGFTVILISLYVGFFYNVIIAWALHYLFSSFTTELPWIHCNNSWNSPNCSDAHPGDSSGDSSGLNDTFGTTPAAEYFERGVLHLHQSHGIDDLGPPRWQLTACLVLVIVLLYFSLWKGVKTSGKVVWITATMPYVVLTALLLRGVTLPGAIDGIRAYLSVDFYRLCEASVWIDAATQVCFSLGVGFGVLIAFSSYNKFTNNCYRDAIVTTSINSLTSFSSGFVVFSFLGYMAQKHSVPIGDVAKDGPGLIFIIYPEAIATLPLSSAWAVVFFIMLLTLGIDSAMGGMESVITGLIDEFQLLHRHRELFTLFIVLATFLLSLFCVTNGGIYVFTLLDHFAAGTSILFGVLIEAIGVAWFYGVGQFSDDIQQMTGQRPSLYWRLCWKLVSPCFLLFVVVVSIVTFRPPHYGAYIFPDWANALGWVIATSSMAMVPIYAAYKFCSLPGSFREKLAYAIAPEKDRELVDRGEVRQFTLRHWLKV
Method: NVS_TR_hDAT is a biochemical, single-readout assay that uses extracted gene-proteins in a cell-free assay. Measurements were taken 1 hour after chemical dosing in a 96-well plate.NVS_TR_hDAT is one of one assay component(s) measured or calculated from the NVS_TR_hDAT assay. It is designed to make measurements of radioligand binding, a form of binding reporter, as detected with scintillation counting signals by Filter-based radiodetection technology.Data from the assay component NVS_TR_hDAT was analyzed into 1 assay endpoint. This assay endpoint, NVS_TR_hDAT, was analyzed in the positive analysis fitting direction relative to DMSO as the negative control and baseline of activity. Using a type of binding reporter, loss-of-signal activity can be used to understand changes in the binding as they relate to the gene SLC6A3. Furthermore, this assay endpoint can be referred to as a primary readout, because the performed assay has only produced 1 assay endpoint. To generalize the intended target to other relatable targets, this assay endpoint is annotated to the transporter intended target family, where the subfamily is neurotransmitter transporter.
Binding assays used specific radioligands (tritiated, iodinated) with non-radioactive competitive displacement ligands in agonist or antagonist protocols (as indicated) and various reference compounds and inhibitors to titrate specific binding to receptors and transporters. Most enzyme assays (CYPs, kinases, phosphatases, proteases, HDACs) used recombinant protein and specific substrates (fluorescence mostly, some colorimetric and radioactive) and inhibitors, followed by a biochemical separation of substrate and product. All assays for the biochemical HTS were initially run in duplicate at a single concentration (10 uM for CYP450 assays and 25 uM for all others). […] Each assay was run with positive and negative controls, and concurrent controls on every plate. The follow-up (secondary) screen tested active chemical-pairs in concentration series, as well as a few additional assays not tested in the primary screen, some selected negative inactives, and several cases re-run in the concentration series for confirmatory purposes.

Structure (SMILES)	AC50	outcome
CCCCN(CCCC)CCCC	16.7 µM (active)	
CCOC(=O)CCC(=O)OCC		inactive
Cc1ccc2ncccc2c1		inactive
O=C(N[C@@H](Cc1ccccc1)[C@@H](O)C(=O)N1C[C@@H](O)[C@@H](O)C1)c1cc2cc(Cl)ccc2[nH]1	11.5 µM (active)	
COc1ccc(S(=O)(=O)N2C(=O)[C@@](c3ccccc3OC)(N3C[C@H](O)C[C@H]3C(=O)N(C)C)c3cc(Cl)ccc32)c(OC)c1		inactive
CCCc1cc(=O)[nH]c(=S)[nH]1		inactive
COc1ccc2c(c1)c(CC(=O)O)c(C)n2C(=O)c1ccc(Cl)cc1	7.64 µM (active)	
Cc1ccc(C)c(O)c1C	10.3 µM (active)	
CC=Cc1ccc(O)c(OC)c1	8.8 µM (active)	
CN1CCN(Cc2cc(-c3ccc4[nH]c(=O)oc4c3)co2)[C@@H](c2ccc(F)cc2)C1	1.99 µM (active)	
COC(=O)c1ccc(O)cc1		inactive
Cc1c(C(=O)O)c(O)cc2c1C(=O)c1c(O)c([C@@H]3O[C@H](CO)[C@@H](O)[C@H](O)[C@H]3O)c(O)c(O)c1C2=O		inactive
CCc1c(C(=O)NN2CCCCC2)nn(-c2ccc(Cl)cc2Cl)c1-c1ccc(Br)cc1	6.88 µM (active)	
CCCCC(CC)COC(=O)CC(C(=O)OCC(CC)CCCC)S(=O)(=O)O (stereo not given)	8.14 µM (active)	
CC1(C)CC(N=C=O)CC(C)(CN=C=O)C1 (stereo not given)		inactive
Nc1ccc(S(=O)(=O)c2ccc(N)cc2)cc1	3.85 µM (active)	
O=C(O)Cc1ccccc1Nc1c(Cl)cccc1Cl		inactive
Oc1ccc2c(c1)OC[C@@H](N1CCC(O)(c3ccc(F)cc3)CC1)[C@H]2O	12.5 µM (active)	
CCOC(=O)C(C)(C)Oc1ccc(Cl)cc1		inactive
CN1CCCC1=O	25 µM (active)	
